# An excerpt weighted towards active compounds, which were near 6.6% of everything screened.
# MPTP inh = blocks calcium-induced mitochondrial swelling; isolated mouse mitochondria, Ca2+ swelling absorbance, 30 min; inhibition, % at 10 µM; 360,000 compounds, 1.4% hits;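 active = inhibition of 50% or more, scaled per plate between neutral and stimulator controls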;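 also: 0% = DMSO wells given calcium and 100% = 1 mM EGTA wells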
# NR3A LBD binder = modulates the human NR3A ligand-binding domain | Tm shift relative to glycine control, % at 25 µM | 340,000 compounds, 2.5% hits | NR3A LBD differential scanning fluorimetry, Tm shift; 0% = protein alone, 100% = glycine-bound protein;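 active = melting temperature shift of at least 10% of the positive control shift, at one fixed dose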
# Gli-Sufu antag = antagonists of Gli-Sufu signaling; Sufu-KO-LIGHT fibroblasts, Gli luciferase reporter luminescence; inhibition, % at 5 µM; AID 588413; 340,000 compounds, 0.74% hits;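 active = inhibition above about 55%, limit read from the data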;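 also: 0% = DMSO-treated cells and 100% = wells with medium but no cells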
# CSC inhib = blocks cancer stem cells; cancer stem cell-like cells viability, luminescence; inhibition, % at 7.5 µM; 300,000 compounds, 1.1% hits; AID 2717; in the data active = inhibition above about 75%; tested in HMLE shEcad cells
# Mdm2-MdmX inh = human Mdm2/MdmX binding inhibition; inhibition, % at 8 µM; O15151+Q00987; SaOS-2 split-luciferase Mdm2/MdmX complementation, luminescence; AID 485346; 330,000 compounds, 3% hits;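 active = inhibition of at least 50% at 8 µM in the primary screen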
# Target sequence (O15151 whole entry, looked up): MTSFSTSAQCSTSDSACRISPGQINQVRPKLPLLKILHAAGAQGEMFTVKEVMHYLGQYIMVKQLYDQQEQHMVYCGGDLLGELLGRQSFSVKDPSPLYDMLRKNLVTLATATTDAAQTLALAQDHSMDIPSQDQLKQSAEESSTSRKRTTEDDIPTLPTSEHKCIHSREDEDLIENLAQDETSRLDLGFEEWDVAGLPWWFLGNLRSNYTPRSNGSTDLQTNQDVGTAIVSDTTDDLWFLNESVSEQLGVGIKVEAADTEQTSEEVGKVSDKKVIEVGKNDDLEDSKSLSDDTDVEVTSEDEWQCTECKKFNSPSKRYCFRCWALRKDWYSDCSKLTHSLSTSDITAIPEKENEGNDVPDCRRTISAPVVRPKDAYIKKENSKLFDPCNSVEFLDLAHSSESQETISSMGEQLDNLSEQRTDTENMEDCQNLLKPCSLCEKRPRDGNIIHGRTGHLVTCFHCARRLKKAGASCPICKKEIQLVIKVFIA
# Target sequence (Q00987 whole entry, looked up): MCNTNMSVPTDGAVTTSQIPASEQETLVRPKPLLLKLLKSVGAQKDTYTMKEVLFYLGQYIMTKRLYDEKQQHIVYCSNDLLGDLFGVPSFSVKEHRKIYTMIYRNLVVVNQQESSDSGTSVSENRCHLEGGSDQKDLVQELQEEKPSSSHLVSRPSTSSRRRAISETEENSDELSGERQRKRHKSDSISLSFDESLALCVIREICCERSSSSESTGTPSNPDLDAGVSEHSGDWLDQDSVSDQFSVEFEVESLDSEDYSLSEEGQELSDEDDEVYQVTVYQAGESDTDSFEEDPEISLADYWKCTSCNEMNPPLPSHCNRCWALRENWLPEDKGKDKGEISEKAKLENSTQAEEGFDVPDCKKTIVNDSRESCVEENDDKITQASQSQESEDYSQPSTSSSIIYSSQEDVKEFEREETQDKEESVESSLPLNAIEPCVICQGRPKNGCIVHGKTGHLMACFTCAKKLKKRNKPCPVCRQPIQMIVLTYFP
# Beta cell apopt = blocks beta cell apoptosis; AID 435005; protection from apoptosis, % (concentration not given with the values); INS-1E cytokine-induced death, ATP luminescence, 48 h; percent of positive-control rescue, neutral wells zero; 300,000 compounds, 0.8% hits;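 active = Every replicate reaches about 75%, or at least half do and their mean reaches it too, limit read from the data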;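 also: 0% = cytokine-treated negative control wells and 100% = positive control rescue; higher means more ATP so stronger rescue from cytokine killing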
# Mdm2-MdmX conf = human Mdm2/MdmX binding inhibition, confirmed; shares compounds with Mdm2-MdmX inh; inhibition, % at 8 µM; 10,000 compounds, 55% hits; luminescent assay; in the data active = inhibition above about 40%
# FLuc counter = inhibits full-length luciferase, flagging false Mdm2/MdmX hits | SaOS-2 full-length luciferase counterscreen, luminescence | inhibition, % at 8 µM | 6,200 compounds, 77% hits | shares compounds with Mdm2-MdmX inh | AID 504607;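 active = mean inhibition at 8 µM reaching about 37%, which flags the compound as non-specific, limit read from the data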;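 also: p53-null SaOS-2 cells with luciferase driven by a doxycycline-inducible promoter; compound on cells about two nights before reading with doxycycline added after day one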
# Gli antag conf = confirmation of Gli-SUFU pathway antagonists; inhibition, % at 5 µM; Sufu-KO-LIGHT cells, Gli luciferase reporter, luminescence; 2,500 compounds, 40% hits; shares compounds with Gli-Sufu antag; AID 602428;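 active = mean inhibition at 5 µM reaching about 45%, limit read from the data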;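 also: plate controls were DMSO-treated cells for no effect and wells lacking cells for full effect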
# Gli cytotox = cytotoxic in Gli-SUFU antagonist counter-screen; shares compounds with Gli-Sufu antag; Sufu-KO-LIGHT cells cytotoxicity, ATP luminescence; cytotoxicity, % at 5 µM; 2,500 compounds, 32% hits;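 active = mean cytotoxicity at 5 µM above about 25%, limit read from the data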;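 also: cells exposed to compound overnight for roughly 16 to 18 hours; plate controls were DMSO wells with cells for no effect and medium without cells for full effect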
# Wnt3a counter = counter-screen for Gli-SUFU antagonists: Wnt3a reporter inhibition; 2,500 compounds, 20% hits; shares compounds with Gli-Sufu antag; inhibition, % at 6.25 µM; AID 651995; Wnt-LIGHT cells, Wnt3a-driven luciferase reporter, luminescence;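 active = mean inhibition above about 25%, limit read from the data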
# An asterisk follows results filed as active; nt = no result shown.
SMILES,MPTP inh,NR3A LBD binder,Gli-Sufu antag,CSC inhib,Mdm2-MdmX inh,Beta cell apopt,Mdm2-MdmX conf,FLuc counter,Gli antag conf,Gli cytotox,Wnt3a counter
CCN(CC)CCNC(=O)C(=O)Nc1cc2c3c(c1)CC(=O)N3CCC2,2,-3,-25,2,-1,-2,nt,nt,nt,nt,nt
O=C1C(=O)N(CCCn2ccnc2)C(c2cccc(Br)c2)/C1=C(\O)c1ccc2c(c1)OCCO2 (centres undefined),1,-3,51,-14,4,-9,nt,nt,33,22,-17
CC(C)C[C@H]1COc2cc(N3CCC[C@@H]3CO)ccc2S(=O)(=O)N1,-2,nt,nt,nt,nt,nt,nt,nt,nt,nt,nt
COc1ccc(-c2cn(-c3ccc(OC)cc3)c3[n+]2-c2ccccc2CC3)cc1,15,-1,88*,35,57*,132*,37,nt,91*,46*,26*
CCOc1ccccc1NC(=O)COc1ccc2c(c1)OCO2,1,3,24,nt,-1,-1,nt,nt,nt,nt,nt
CCC(=O)NC(c1ccc(C)cc1)c1ccc2cccnc2c1O (centres undefined),-1,-1,89*,-2,79*,6,86*,24,82*,42*,83*
CC(=O)N[C@@H](Cc1c[nH]c2ccccc12)C(=O)NCCc1ccc(S(N)(=O)=O)cc1,0,-3,14,12,12,-5,nt,nt,nt,nt,nt
COc1ccc(C2=Nn3c([n+](C)c4ccccc43)SC2)cc1,2,0,81*,-9,60*,112*,38,nt,86*,17,40*
CC1=NN(C(=O)c2csc(C)c2)C(O)(C(F)(F)F)C1 (centres undefined),-2,0,21,-4,17,0,nt,nt,nt,nt,nt
CCO[C@@H]1OC(C(=O)NCc2nc3ccccc3[nH]2)=C[C@H](C(C)(C)C)[C@H]1CCCO,0,-4,51,-5,54*,18,50*,95*,58*,60*,-51
COc1ccc(/C=C2\SC(=S)N(CCCC(=O)N3CCCCC3CCO)C2=O)cc1 (centres undefined),0,-4,66*,-12,64*,-21,22,nt,25,13,17
CCOc1ccccc1C1C2=C(COC2=O)Nc2cc3c(cc21)OCO3 (centres undefined),2,5,55,39,69*,35,57*,65*,52*,62*,13
OC(COc1ccccc1)CN1CCN(C(c2ccccc2)c2ccccc2)CC1 (centres undefined),2,-2,18,25,20,nt,nt,nt,nt,nt,nt
Cc1cc(-c2nnc(SCC(=O)Nc3ccccc3C(F)(F)F)o2)c(C)n1-c1ccccc1,-2,-1,57*,-8,75*,-2,77*,103*,67*,13,64*
COc1cc(C2c3cc4c(cc3C(OC3OC5COC(c6cccs6)OC5C(O)C3O)C3COC(=O)C23)OCO4)cc(OC)c1O (centres undefined),1,2,82*,101*,94*,94*,88*,22,81*,72*,57*
CCCCC(=O)NC(c1ccc(Cl)cc1Cl)c1ccc2cccnc2c1O (centres undefined),7,0,86*,109*,77*,85*,87*,51*,83*,34*,82*
CCCC(=O)NC(c1ccccc1Cl)c1ccc2cccnc2c1O (centres undefined),3,-7,83*,109*,87*,99*,89*,53*,80*,28*,69*
CC(=O)c1cccc(S(=O)(=O)NC2CC2)c1,2,0,5,0,11,-5,nt,nt,nt,nt,nt
CCCCn1c(SCc2c(C)noc2C)nc2cc(S(N)(=O)=O)ccc21,-1,2,51,-16,75*,-17,60*,62*,62*,1,-13
NC(c1ccccc1)c1cccs1 (centres undefined),0,nt,nt,nt,nt,nt,nt,nt,nt,nt,nt
Cc1ccc(NC(=O)c2cc3ccccc3oc2=O)cc1S(=O)(=O)N(C)C,2,0,78*,-1,89*,-10,94*,26,89*,16,101*
Cc1cc(C)c2nc(NNC(=O)c3ccc(S(=O)(=O)N4CCCC(C)C4)cc3)sc2c1 (centres undefined),1,5,58*,119*,83*,107*,86*,45*,17,9,-8
O=C(CCCCCCC(=O)Nc1ccccc1)NO,nt,-2,84*,106*,50*,-4,34,nt,88*,18,-234
c1ccc2c(Nc3ccc4c(c3)OCCO4)c3c(nc2c1)CCCC3,13,-1,52,-7,70*,-3,59*,85*,32,-2,-24
C=CCn1c(O)c(N=NC(=S)Nc2cccc(C)c2)c2ccccc21,-3,-8,53,44,61*,60,55*,33,57*,26*,-22
SMILES,MPTP inh,NR3A LBD binder,Gli-Sufu antag,CSC inhib,Mdm2-MdmX inh,Beta cell apopt,Mdm2-MdmX conf,FLuc counter,Gli antag conf,Gli cytotox,Wnt3a counter
O=C1CCc2cccc(O)c2N1,0,8,-25,nt,nt,nt,nt,nt,nt,nt,nt
Cc1nc(N2CCN(C(=O)c3cnccn3)CC2)c2c3c(sc2n1)CC(C(C)(C)C)CC3 (centres undefined),-1,0,51,nt,70*,2,34,nt,22,5,2
O=C(CNC(=O)C(c1ccccc1)c1ccccc1)N/N=C/c1cccnc1,2,-2,-15,-10,14,-9,nt,nt,nt,nt,nt
O=C(Nc1nc2ccccc2[nH]1)c1cccc([N+](=O)[O-])c1,0,1,-15,-2,-53,13,nt,nt,nt,nt,nt
Nc1nc2c(ncn2[C@@H]2O[C@H](CNCc3ccc(Oc4cc(-n5cccn5)ncn4)cc3)[C@@H](O)[C@H]2O)c(=O)[nH]1,-1,nt,nt,nt,nt,nt,nt,nt,nt,nt,nt
COc1ccc(N2CCN(C(=O)c3ccc(CS(=O)c4cccc(C)c4)o3)CC2)cc1 (centres undefined),0,2,14,-5,27,-6,nt,nt,nt,nt,nt
O=C(Nc1nc2c(F)cccc2s1)C1CC1,-3,2,-7,-10,6,-8,nt,nt,nt,nt,nt

# High-throughput results deposited in PubChem by several laboratories.
